HCMV antiviral = blocks human cytomegalovirus replication; HFF cells, HCMV-luciferase reporter, 72 h; hits give low values; activity change, negative = inhibition, % at 57.5 µM; 410,000 tested, 4.5% active; AID 1259415; in the data active means activity change below about -60%; inconclusive means no clear call, values can overlap the other calls; inactive means above about -39%
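Cell-based, HFFs, 1000 cells/well, 16 h 37C; cpds in DMSO + HCMV-luc, MOI 1 PFU/cell; 72 h 37C; OneGlo luminescence after 5 min RT; norm. to buffer vs Salinomycin 10uM.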
LASV entry inh = Lassa virus entry inhibition | AID 540256 | 300,000 tested, 1.2% active | Lassa virus pseudotype entry inhibition, cell reporter | Potency, µM (top dose mostly 37.9 µM), for the others: at the top dose activity change, negative = inhibition, usual class: inhibitors; calls by dose curve; tested in HEK293 cells; further: potency means the concentration at half of the fitted maximal effect; nearly all actives have a fitted effect of over 50% in size
HCV inh = HCV inhibition | AID 651820 | Potency, µM (top dose mostly 41.8 µM), for inactives: top-dose activity change, negative = inhibition, hits mostly inhibitors | Huh7.5.1 HCVcc-Cre infection, luciferase reporter, 44 h | 340,000 tested, 3.4% active; further: potency means the concentration at half of the fitted maximal effect
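Antiviral activity was scored by luciferase reporter output from cells infected with HCVcc-Cre (~0.5 moi) in presence of compound, 44 h infection period, cells seeded 1,000/well 4 h prior.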
FMDV antiviral = foot and mouth disease virus antiviral activity | 410,000 tested, 1.2% active | FMDV antiviral cell-based qHTS | Potency, µM (titrated, usually from 57.9 µM), for inactives: at the highest dose activity change, negative = inhibition, hits mostly inhibitors; calls by dose curve; tested in HEK293T cells; further: read-out not given here; potency means the concentration at half of the fitted maximal effect; nearly all actives have a fitted effect of over 45% in size
MARV entry inh = inhibitors of Marburg virus binding or cell entry; AID 540276; Potency, µM (highest dose often 37.8 µM), for inactives: at the top dose activity change, negative = inhibition, hits mostly inhibitors; Marburg virus pseudotyped entry inhibition, cell reporter; 300,000 tested, 1.8% active; calls by dose curve; tested in HEK293 cells; further: potency means the concentration at half of the fitted maximal effect
Giardia FBPA inh-1 = inhibitors of Giardia lamblia fructose-1,6-bisphosphate aldolase. A8B2U2. 290,000 tested, 0.71% active. Potency, µM (doses to about 59.6 µM), for inactives: at the top dose activity, negative = inhibition, actives largely listed as inhibitors. AID 2451. purified Giardia FBPA; further: potency means the concentration at half of the fitted maximal effect; nearly all actives have a fitted effect of over 55% in size
Target sequence (A8B2U2 whole entry, looked up): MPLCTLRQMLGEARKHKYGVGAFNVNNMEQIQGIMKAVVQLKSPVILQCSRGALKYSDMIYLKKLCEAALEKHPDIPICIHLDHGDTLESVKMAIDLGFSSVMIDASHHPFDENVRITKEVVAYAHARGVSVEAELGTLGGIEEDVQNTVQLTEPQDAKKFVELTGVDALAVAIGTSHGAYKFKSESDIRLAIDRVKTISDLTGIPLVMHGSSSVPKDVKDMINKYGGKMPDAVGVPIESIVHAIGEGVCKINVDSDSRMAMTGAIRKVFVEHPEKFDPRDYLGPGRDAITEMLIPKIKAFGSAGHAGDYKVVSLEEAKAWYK
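Giardia FBPA (40 nM reagent) was preincubated 10 min at RT with compound (up to 57.5 uM final), then substrate plus GAPDH/TPI/NAD/arsenate coupling system with diaphorase/resazurin was added; resorufin fluorescence (525/598 nm) was read after 20 min.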
Giardia growth = Giardia lamblia growth inhibition; shares compounds with Giardia FBPA inh-1; Potency, µM (titrated, usually from 57.5 µM), for the others: top-dose activity change, negative = inhibition, usual class: inhibitors; Giardia lamblia trophozoite growth inhibition; 1,500 tested, 5% active; AID 2785;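 further: potency means the concentration at half of the fitted maximal effect; trophozoites exposed to compound for 48 h at 37 °C; nearly all actives have a fitted effect of over 70% in size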
Mammal cell tox = toxic to mammalian cells in Giardia aldolase counter-screen; shares compounds with Giardia FBPA inh-1; mammalian cell viability counter-screen, qHTS; Potency, µM (doses to about 57.5 µM), for inactives: at the highest dose viability change, negative = toxicity, hits mostly inhibitors; 1,500 tested, 4% active;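 further: Chinese hamster ovary cells used as mammalian cytotoxicity surrogate; viability measured as cellular ATP by luminescence; potency means the concentration at half of the fitted maximal effect; compound exposure lasted 48 h before reading; nearly all actives have a fitted effect of over 60% in size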
Giardia FBPA inh-2 = confirmation of Giardia fructose-bisphosphate aldolase inhibitors | Potency, µM (titrated, usually from 57.5 µM), for inactives: at the highest dose activity change, negative = inhibition, actives largely listed as inhibitors | AID 2787 | shares compounds with Giardia FBPA inh-1 | 1,500 tested, 5% active | purified Giardia aldolase enzyme activity, qHTS; further: potency means the concentration at half of the fitted maximal effect; nearly all actives have a fitted effect of over 45% in size
Rabbit FBPA inh = rabbit FBP aldolase inhibition by Giardia aldolase hits | shares compounds with Giardia FBPA inh-1 | Rabbit muscle FBPA enzyme inhibition, selectivity counter-screen | Potency, µM (highest dose often 57.5 µM), for inactives: at the highest dose activity, negative = inhibition, usual class: inhibitors | 1,500 tested, 4% active; further: potency means the concentration at half of the fitted maximal effect; nearly all actives have a fitted effect of over 60% in size
Target sequence (P00883 whole entry, looked up): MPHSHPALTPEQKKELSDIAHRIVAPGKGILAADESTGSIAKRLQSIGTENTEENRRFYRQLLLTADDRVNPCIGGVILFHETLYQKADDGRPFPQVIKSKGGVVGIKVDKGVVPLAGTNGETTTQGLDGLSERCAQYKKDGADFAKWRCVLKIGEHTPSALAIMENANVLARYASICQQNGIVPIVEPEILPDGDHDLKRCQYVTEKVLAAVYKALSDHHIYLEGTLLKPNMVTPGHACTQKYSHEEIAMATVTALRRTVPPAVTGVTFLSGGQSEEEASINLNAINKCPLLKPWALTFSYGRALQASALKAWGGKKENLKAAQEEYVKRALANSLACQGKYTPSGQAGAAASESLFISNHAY
GAPDH counter = GAPDH inhibition flagged for Giardia aldolase hits; 1,500 tested, 6% active; GAPDH coupling enzyme counterscreen, biochemical, qHTS; shares compounds with Giardia FBPA inh-1; Potency, µM (series often up to 57.5 µM), for the others: top-dose activity change, negative = inhibition, actives largely listed as inhibitors; AID 2795; further: potency means the concentration at half of the fitted maximal effect; nearly all actives have a fitted effect of over 55% in size
Active calls of the source: *; ? = inconclusive; / = not tested or not shown; ! = not confirmed by another sample; [ ] = another dose, or the depositor's remark. Compounds with a hit are over-represented: about 8.3% of the library has one in this group of screens. Unless noted, the call rests on the fitted dose curve; in most records, active means well fitted curve in the direction sought with a large enough effect; inconclusive means small, poorly fitted or top-dose-only effect, or another doubt; inactive means no such curve, though single readings can be large; an effect the other way counts as inactive or inconclusive. On the % scale 0 is the no-effect control and ±100 the full control effect.

SMILES | HCMV antiviral | LASV entry inh | HCV inh | FMDV antiviral | MARV entry inh | Giardia FBPA inh-1 | Giardia growth | Mammal cell tox | Giardia FBPA inh-2 | Rabbit FBPA inh | GAPDH counter
CC(C(Sc1ccccc1N)c1ccccc1)[N+](=O)[O-] (centres undefined) | -67* | / | 7% | ? | / | 20µM* | ? | 32µM* | 5% | 9% | -4%
COC(=O)c1cc(=O)c2c(C)nc(C(Cl)(Cl)Cl)nc2[nH]1 | -100* | -1% | 8% | ? | 28%[46.1 µM] | 20µM* | -21% | -18% | -3% | -5% | -23%
CCCN1[C@@H]2c3cccc(=O)n3C[C@H]1[C@H](CO)[C@H]2C(=O)OC | -1 | / | / | / | / | / | / | / | / | / | /
Cc1cc(=O)n(Cc2ccccc2)c(O)c1C#N | -7 | 2% | 0% | -11% | 3% | ? | / | / | / | / | /
CCc1cc2c(NCC(=O)O)ncnc2s1 | -8 | 2% | 3% | 0% | 16% | 3% | / | / | / | / | /
Cc1ccc(NC(=S)Nn2cnnc2)cc1 | -6 | / | -16% | -9% | / | 16µM* | ? | 7% | 4% | 7% | 18%
COc1ccc(CCNC(=O)c2ccc3ccccc3n2)cc1OC | -25 | ? | ? | -27% | ? | -1% | / | / | / | / | /
CNc1cccccc1=S | -19 | 15% | -3% | -3% | -4% | 10µM* | -13% | 5% | ? | ? | 32µM*
COc1c(C=O)c(=O)[nH]c2c(OC)cccc12 | / | / | / | 0% | / | -10% | / | / | / | / | /
COc1cccc(CN2CCN(Cc3cc(OC)c(OC)c(OC)c3)CC2)c1OC | 36 | -11%[46.1 µM] | 4% | -15% | -4%[46.1 µM] | 13µM* | ? | -14% | -8% | 3% | -11%
Cc1ccc(-c2csc(N(CC3CCCO3)C(=O)c3ccco3)n2)cc1 (centres undefined) | -21 | ? | ? | -17% | ? | -4% | / | / | / | / | /
Cc1ccccc1C(=O)NNC(=S)NC(=O)c1ccccc1 | 18 | ? | ? | -24% | ? | ? | -11%[38.3 µM] | -27% | 13% | 4% | 2%
COc1cc(OC)cc(-c2sc3ccc(OC)cc3c2-c2ccc(O)cc2)c1 | -34 | / | ? | -18% | / | / | / | / | / | / | /
NC(=S)NNc1c(F)c(F)c(F)c(F)c1F | 5 | -1% | 26% | -5% | 15%[46.1 µM] | 16µM* | -1%[10.4 µM] | -12% | -11% | 5% | 1%
O=C1OCCC1Sc1nnc(-c2ccccc2)o1 (centres undefined) | 10 | -10% | -1% | 3% | 4% | 0% | / | / | / | / | /
CC(C)C[C@H](NC(=O)c1nc[nH]c1C(=O)NCCCCCNC(=O)OC(C)(C)C)C(=O)OC(C)(C)C | 45 | / | -19% | ? | / | 18µM* | -15% | 0% | -1% | -22% | -20%
C=CCN(CC=C)CCOc1ccc(C)cc1[N+](=O)[O-] | 98 | ? | -20% | 49% | ? | 20µM* | ? | 2% | -1% | 1% | -4%
COC(=O)c1ccc(CSc2nnc(-c3ccncc3)o2)o1 | 14 | 2% | 31% | -2% | 11% | 0% | / | / | / | / | /
CCCCN1C(=O)c2[nH]nc(-c3ccccc3O)c2C1c1ccc(C(C)(C)C)cc1 (centres undefined) | 28 | ? | / | -22% | 10%[46.1 µM] | / | / | / | / | / | /
Cc1ccc(S(=O)(=O)Nc2cc(C)cn(Cc3ccccc3)c2=O)cc1 | ? | ? | -29% | 9% | ? | 13µM* | ? | -13% | ? | ? | 32µM*
O=C1[C@@H]2[C@H]3[C@H](O)[C@H](O)CC(=NOC[C@@H](O)COCc4ccco4)[C@H]3CC[C@H]2C(=O)N1c1ccc(F)cc1F | / | / | / | / | 14%[14.2 µM] | / | / | / | / | / | /
CC1=NN(c2nc3ccccc3[nH]2)C(=O)C1Cc1ccccc1 (centres undefined) | / | ? | 3.5µM* | 16% | ? | 18µM* | -21% | ? | 23% | 6% | 9%
COc1ccc2nc(N(Cc3cccnc3)C(=O)c3ccc4c(c3)OCCO4)sc2c1 | 40 | 6%[46.1 µM] | / | -15% | / | / | / | / | / | / | /
S=C(Nc1ccccc1)Nn1cnnc1 | 18 | -2% | 5% | -4% | 1% | 13µM* | ? | -13% | 4% | 5% | 8%
COc1cc(C(=O)O/N=C2/C=C(C)C(=O)C=C2C)cc(OC)c1OC | -33 | 4%[46.1 µM] | 2% | -17% | -6%[46.1 µM] | 6.3µM* | 5%[10.4 µM] | -29% | 14µM* | 6.3µM* | 3.2µM*
SMILES | HCMV antiviral | LASV entry inh | HCV inh | FMDV antiviral | MARV entry inh | Giardia FBPA inh-1 | Giardia growth | Mammal cell tox | Giardia FBPA inh-2 | Rabbit FBPA inh | GAPDH counter
N/N=C(/C(=O)N1CCN(c2ccccn2)CC1)c1ccccc1I | -1 | / | / | / | / | / | / | / | / | / | /
COc1ccc(S(=O)(=O)Nc2ccc3cn[nH]c3c2)cc1C | 15 | 2% | -20% | 0% | ? | -15% | / | / | / | / | /
COc1ccccc1CN1CCCC(n2cc(C(=O)N3CCCCC3)nn2)C1 (centres undefined) | / | / | / | 0% | / | / | / | / | / | / | /
CC(=O)N1c2c(cc(Br)cc2S(=O)(=O)N2CCN(c3cc(C)ccc3C)CC2)CC1C (centres undefined) | -33 | ? | / | 0% | -14%[46.1 µM] | / | / | / | / | / | /
CC(C)(C)c1ccc(/C=N/Nc2nncn2N)cc1 | -11 | ? | 10% | 34% | ? | 16µM* | -8%[10.4 µM] | -3% | 14µM* | ? | ?
C[C@H](N)C(=O)N1CCC(C(=O)N[C@@H](Cc2ccccc2)C(=O)Nc2ccc(F)cc2)CC1 | -13 | / | 10% | -16% | / | 16µM* | -26% | 12% | -2% | -3% | 3%
CC(C)NCC(O)c1ccc(O)c(O)c1 (centres undefined) | ? | 3% | 13% | -17% | ? | 11µM* | 15% | 7% | ? | ? | -23%
CN(CCO)C(=O)c1cn(C2CCN(Cc3cccc(C(F)(F)F)c3)CC2)nn1 | / | / | / | -10% | / | / | / | / | / | / | /
CCN1CCN(CC(=O)Nc2cc(C(F)(F)F)ccc2OCCOC)CC1 | -22 | / | 4% | -15% | / | 6.3µM* | 37% | -4% | 3% | 0% | 5%
CCOc1ccc(CCNC(=O)CCc2c(C)nc3c(c(C)nn3-c3ccccc3)c2C)cc1OCC | 11 | 8%[46.1 µM] | / | ? | ? | / | / | / | / | / | /
